Where “and” joins values, the source holds several entries; their conditions need not be identical. Identical values can stand only once. Records with an inconclusive call do not appear. Some compounds were tested as several samples or in several runs, with calls that do not always agree. Calls of active or inactive are those of the source. Rule for the calls: active = hit-call score of the fitted dose curve at least 0.9, where 1 is the maximum; inconclusive = response in the unintended direction; inactive = score below 0.9.
Assays:
[1] = TOX21_p53_BLA_p2_viability: Viability Assessment in the Tox21 HCT-116 p53 Agonism Beta-lactamase Assay, Phase 2 (AID 2283591);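 note: actives lower the ATP signal meaning cytotoxicity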
How it was run: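 HCT116 p53-bla cells, 4000/well, dosed after 5 h plating (217-fold dilution of DMSO stocks) and incubated 16 h at 37C. Viability taken as cellular ATP by CellTiter-Glo luminescence after 30 min RT; signal loss marks cytotoxicity.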

[2] = biological target: Cellular tumor antigen p53 (Homo sapiens) (UniProt P04637); test: TOX21_p53_BLA_p2_ratio: Tox21 HCT-116 p53 Agonism Beta-lactamase Assay, Ratio, Phase 2 (AID 2283592)
How it was run: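 An inducible beta-lactamase reporter in HCT116 cells signals p53 pathway activation. After 16 h chemical exposure at 37C, cells load CCF4-AM substrate for 2 h at room temperature; activity is the cleaved/uncleaved emission ratio relative to DMSO.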

[3] = TOX21_p53_BLA_p3_viability: Viability Assessment in the Tox21 HCT-116 p53 Agonism Beta-lactamase Assay, Phase 3 (AID 2283593);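 note: cells exposed to compound for 16 h before reading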
How it was run: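 HCT116 cells, 4000/well, dosed 5 h after plating by pin transfer (217-fold dilution from DMSO stock) and incubated 16 h at 37C, 5% CO2. Viability read as ATP luminescence with CellTiter-Glo after 30 min at room temperature.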

[4] = biological target: Cellular tumor antigen p53 (Homo sapiens) (UniProt P04637); test: TOX21_p53_BLA_p3_ratio: Tox21 HCT-116 p53 Agonism Beta-lactamase Assay, Ratio, Phase 3 (AID 2283596)
How it was run: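 HCT116 p53-bla cells (4000/well) given compound in DMSO (217-fold dilution) after 5 h, incubated 16 h at 37C. CCF4-AM substrate 2 h at room temperature; 460/530 nm emission ratio, gain fitted against DMSO.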

[5] = TOX21_p53_BLA_p4_viability: Viability Assessment in the Tox21 HCT-116 p53 Agonism Beta-lactamase Assay, Phase 4 (AID 2283597);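 note: hits lower the luminescence signal meaning cytotoxicity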
How it was run: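 Compound exposure of HCT116 cells lasts 16 h at 37C, 5% CO2, with DMSO stocks diluted 217-fold. Cellular ATP is then quantified by CellTiter-Glo luminescence after 30 min at room temperature.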

[6] = biological target: Cellular tumor antigen p53 (Homo sapiens) (UniProt P04637); test: TOX21_p53_BLA_p5_ratio: Tox21 HCT-116 p53 Agonism Beta-lactamase Assay, Ratio, Phase 5 (AID 2283599)
How it was run: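 HCT-116 p53-bla cells (4000/well) plated 5 h, dosed with compound (217-fold DMSO dilution) for 16 h at 37 C; CCF4-AM substrate 2 h at room temperature. Activity is the 460/530 nm emission ratio (405 nm excitation), fitted in gain-of-signal direction versus DMSO.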

[7] = TOX21_p53_BLA_p5_viability: Viability Assessment in the Tox21 HCT-116 p53 Agonism Beta-lactamase Assay, Phase 5 (AID 2283600)
How it was run: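 Counter-readout for cytotoxicity: ATP-dependent luminescence from CellTiter-Glo, read in the beta-lactamase wells after 30 min at RT, following a 16 h compound exposure at 37C.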

[8] = biological target: Cellular tumor antigen p53 (Homo sapiens) (UniProt P04637); test: TOX21_p53_BLA_p4_ratio: Tox21 HCT-116 p53 Agonism Beta-lactamase Assay, Ratio, Phase 4 (AID 2283601)
How it was run: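 HCT-116 p53 beta-lactamase reporter cells (4000/well) preincubated 5 h, then compound (217-fold dilution of DMSO stock) for 16 h at 37C. CCF4-AM substrate added 2 h at room temperature; 460/530 nm emission ratio fitted upward versus DMSO.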

Measured: AC50

Sequence of Cellular tumor antigen p53 (Homo sapiens) (P04637 whole entry, looked up): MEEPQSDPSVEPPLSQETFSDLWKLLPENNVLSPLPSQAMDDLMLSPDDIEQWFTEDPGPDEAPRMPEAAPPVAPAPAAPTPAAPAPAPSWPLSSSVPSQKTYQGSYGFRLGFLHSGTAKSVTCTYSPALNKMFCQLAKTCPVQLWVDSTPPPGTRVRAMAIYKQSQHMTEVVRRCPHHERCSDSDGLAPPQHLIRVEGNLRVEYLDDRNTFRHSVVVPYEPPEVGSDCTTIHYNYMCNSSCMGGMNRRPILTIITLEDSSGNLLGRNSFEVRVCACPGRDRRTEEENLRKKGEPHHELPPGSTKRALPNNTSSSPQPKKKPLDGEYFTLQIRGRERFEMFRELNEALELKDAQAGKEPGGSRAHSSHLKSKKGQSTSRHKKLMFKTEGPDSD

CCCCCCCCOc1ccc(C(=O)O)cc1
active: [3] 45.7 µM | [4] 79.4 µM
inactive: [1] | [2] | [5] | [6] | [7]

Cc1cc(O)c2c(O)c3c(O)cccc3cc2c1
inactive: [1] | [2] | [3] | [4] | [5] | [6] | [7]

CCCOC(C(=O)OC1CCN(C)CC1)(c1ccccc1)c1ccccc1
inactive: [1] | [2] | [3] | [4] | [5] | [6] | [7]

CC(=O)OC(C)C[N+](C)(C)C (stereo not given)
inactive: [1] | [2] | [3] | [4] | [5] | [6] | [7]

CC(S)C(=O)NCC(=O)O (stereo not given)
inactive: [1] | [2] | [3] | [4] | [5] | [6] | [7]

CC(CO)(CO)C(=O)O
inactive: [1] | [2] | [3] | [4] | [5] | [6] | [7]

CC[C@H]1OC(=O)[C@H](C)C(=O)[C@H](C)[C@@H](O[C@@H]2O[C@H](C)C[C@H](N(C)C)[C@H]2O)[C@](C)(OC)C[C@@H](C)C(=O)[C@H](C)[C@H]2N(CCCCn3cnc(-c4cccnc4)c3)C(=O)O[C@]12C
inactive: [1] | [2] | [3] | [4] | [5] | [6] | [7] | [8]

CC=C(C)C#N
inactive: [1] | [2] | [3] | [4] | [5] | [6] | [7]

O=[N+]([O-])c1c(Cl)cccc1-c1c[nH]cc1Cl
inactive: [1] | [2] | [6] | [7] | [8]
active: [3] 37.2 µM | [4] 23.6 µM | [5] 36.3 µM

O=C1[C@H]2CCCC[C@H]2C(=O)N1CCCCN1CCN(c2nsc3ccccc23)CC1
inactive: [1] | [2] | [3] | [4] | [5] | [6] | [7]

Nc1ccc(F)cc1F
inactive: [1] | [2] | [3] | [4] | [5] | [6] | [7]

CCCCCCCCCCCC(=O)N(CCO)CCO
inactive: [1] | [2] | [3] | [4] | [5] | [6] | [7]

O=C1CCCCO1
inactive: [1] | [2] | [3] | [4] | [5] | [6] | [7]

[O-][N+](=Nc1ccccc1)c1ccccc1
inactive: [1] | [2] | [3] | [4] | [5] | [6] | [7] | [8]

CC(C)(C)c1cc(CO)cc(C(C)(C)C)c1O
inactive: [1] | [2] | [3] | [4] | [5] | [6] | [7]

CCOC(=O)c1cc(-c2ccccc2)nc2ccc(C)cc12
inactive: [1] | [2] | [3] | [4] | [5] | [6] | [7]

CC(=O)Oc1ccc(C(c2ccc(OC(C)=O)cc2)c2ccccn2)cc1
inactive: [1] | [3] | [6] | [7] | [8]
active: [2] 11.4 µM and 2.16 µM | [4] 1.55 µM and 3.98 µM | [5] 1.4 µM and 2.68 µM | [6] 1.18 µM | [8] 5.22 µM

CCCC(C(=O)OCCN(CC)CC)(c1ccccc1)c1ccccc1
inactive: [1] | [2] | [3] | [4] | [6] | [7]
active: [5] 31.2 µM

Cc1ccsc1C(=CCCN1CCC[C@@H](C(=O)O)C1)c1sccc1C
inactive: [1] | [2] | [3] | [4] | [5] | [6] | [7]

CO/N=C(\C(=O)N[C@@H]1C(=O)N2C(C(=O)O)=C(CSC(=O)c3ccco3)CS[C@H]12)c1csc(N)n1
inactive: [1] | [2] | [3] | [4] | [5] | [6] | [7]

CCCCOCCOCCOCCCC
inactive: [1] | [2] | [3] | [4] | [5] | [6] | [7]

C=CCn1c(=O)n(CC=C)c(=O)n(CC=C)c1=O
inactive: [1] | [2] | [3] | [4] | [5] | [6] | [7]

CCCN(CCc1cccs1)[C@H]1CCc2c(O)cccc2C1
inactive: [1] | [2] | [3] | [4] | [5] | [6] | [7]

CCC(C)n1ncn(-c2ccc(N3CCN(c4ccc(OC[C@H]5CO[C@](Cn6cncn6)(c6ccc(Cl)cc6Cl)O5)cc4)CC3)cc2)c1=O (stereo not given in full)
inactive: [1] | [2] | [3] | [4] | [5] | [6] | [7] | [8]

CCC(=O)c1ccc(O)cc1
inactive: [1] | [2] | [3] | [4] | [5] | [6] | [7]

CC(C)c1ccc2oc3nc(N)c(C(=O)O)cc3c(=O)c2c1
inactive: [1] | [2] | [3] | [4] | [5] | [6] | [7]

Cc1c(-c2ccccc2)oc2c(C(=O)OCCN3CCCCC3)cccc2c1=O
inactive: [1] | [2] | [3] | [4] | [5] | [6] | [7] | [8]

N/C(=N\N=Cc1ccc(Cl)cc1)NN=Cc1ccc(Cl)cc1
active: [3] 42.7 µM | [4] 37.6 µM
inactive: [1] | [2] | [5] | [6] | [7]

CC(=O)Nc1ccc(C=NNC(N)=S)cc1
inactive: [1] | [2] | [3] | [4] | [5] | [6]

CC(C)(O)c1ccccc1CC[C@@H](SCC1(CC(=O)O)CC1)c1cccc(/C=C/c2ccc3ccc(Cl)cc3n2)c1
active: [1] 18.2 µM | [3] 19.4 µM | [4] 33.8 µM | [5] 15.1 µM | [6] 17.6 µM | [7] 14.5 µM | [8] 18.8 µM
inactive: [2]

CCCCCCCC/C=C\CCCCCCCC(=O)N(CCO)CCO
inactive: [1] | [2] | [3] | [4] | [5] | [6] | [7] | [8]

Cc1cccc(CN2CCN(C(c3ccccc3)c3ccc(Cl)cc3)CC2)c1 (stereo not given)
inactive: [1] | [2] | [3] | [4] | [5] | [6] | [7]

Clc1ccc(Cn2c(CN3CCCC3)nc3ccccc32)cc1
inactive: [1] | [2] | [3] | [4] | [5] | [6] | [7]

C[C@]12O[C@H](C[C@]1(O)CO)n1c3ccccc3c3c4c(c5c6ccccc6n2c5c31)CNC4=O
active: [1] 1.06 µM | [2] 0.0434 µM | [3] 1.13 µM | [4] 0.0715 µM | [5] 2.24 µM | [6] 0.0787 µM
inactive: [7]

C=CC(OCC)OCC
inactive: [1] | [2] | [3] | [4] | [5] | [6] | [7] | [8]

COCC(=O)O[C@]1(CCN(C)CCCc2nc3ccccc3[nH]2)CCc2cc(F)ccc2[C@@H]1C(C)C
active: [1] 13.1 µM | [2] 22.4 µM | [3] 10.9 µM | [4] 19.6 µM | [5] 9.78 µM | [6] 25.4 µM | [7] 15.8 µM | [8] 21.6 µM

CCOC(CN1CCN(CC(C)C(=O)c2ccccc2)CC1)c1ccccc1 (stereo not given)
inactive: [1] | [2] | [3] | [4] | [5] | [6] | [7] | [8]

N[C@H](C(=O)O)[C@@H]1CC(Cl)=NO1
active: [1] 15.8 µM | [2] 5.51 µM | [3] 9.5 µM | [4] 5.91 µM | [5] 13.7 µM | [6] 5.35 µM | [7] 11.4 µM | [8] 5.46 µM

Cc1onc(-c2c(F)cccc2Cl)c1C(=O)N[C@@H]1C(=O)N2[C@@H]1SC(C)(C)[C@@H]2C(=O)O
inactive: [1] | [2] | [3] | [4] | [5] | [6] | [7] | [8]

C[n+]1cc2c3c(ccc2c2ccc4cc5c(cc4c21)OCO5)OCO3
active: [1] 4.28 µM | [2] 4.96 µM | [3] 2.31 µM | [4] 2.32 µM | [5] 3.64 µM | [6] 5.66 µM | [7] 5.48 µM | [8] 9.14 µM

O=C(Nc1ncc([N+](=O)[O-])s1)c1cccs1
active: [2] 25 µM | [3] 8.44 µM | [5] 13.4 µM
inactive: [1] | [4] | [6] | [7] | [8]

O=c1c(-c2ccccc2)c1-c1ccccc1
inactive: [1] | [3] | [5] | [6] | [7] | [8]
active: [2] 23.8 µM | [4] 22.2 µM

O=S(c1cc(Cl)cc(Cl)c1O)c1cc(Cl)cc(Cl)c1O
inactive: [1] | [3] | [5] | [6] | [7]
active: [2] 16.2 µM | [4] 6.85 µM | [8] 15.1 µM

CCCCN(CCCC)c1ccc(C(=O)c2ccccc2C(=O)O)c(O)c1
inactive: [2]
active: [1] 17.2 µM | [3] 23.1 µM | [4] 39.8 µM | [5] 21.2 µM | [6] 52.2 µM | [7] 20.3 µM | [8] 45.5 µM

CN(C/C=C/c1ccccc1)Cc1cccc2ccccc12
inactive: [1] | [2] | [3] | [4] | [5] | [6] | [7] | [8]

Reference: PubChem BioAssay (EPA / NIEHS)
